# Measurements as given in PubChem BioAssay AID1578 (Sanford-Burnham Center for Chemical Genomics, 2009).
# In all, about 290,000 compounds went through this assay and about 3,000 (1%) were called active. No stated cut-off is given here; in the data, active means inhibition mostly above about 36% (no sharp cut-off); inactive means mostly below about 34%. The full list was thinned out, with actives kept by preference.
# Assay: inhibition of NOD1-driven NF-kB reporter – cell-based, luminescence, uHTS, primary screen (AID 1578);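 further: HEK-293T reporter cells stimulated with the NOD1 agonist gamma-tri-DAP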
# Details: NOD1-driven NF-kB luciferase reporter cells, at 4 µM, stronger effect = higher value
row,SMILES,inhibition
1,O=C(O)CNC(=O)CCN1C(=O)c2ccccc2C1=O,-13.4% (inactive)
2,CC(=O)n1cc(N(C(=O)CCl)c2ccc([N+](=O)[O-])cc2)c2ccccc21,38.7% (active)
3,COc1ccc(NC(=O)Cn2ncc(Cl)c(Cl)c2=O)cc1S(=O)(=O)N1CCOCC1,43.5% (inactive)
4,C/C(=N\N(c1ccccc1)c1ccccc1)c1ccco1,-19.4% (inactive)
5,CCc1oc2ccccc2c1C(=O)CCN1CCCCC1,39.5% (inactive)
6,COc1ccc(N2CCN(C(=O)c3cc(=O)c4cc(C)c(C)cc4o3)CC2)cc1,-10.3% (inactive)
7,CC(Cc1ccccc1)C(=O)NCc1ccncc1 (stereo not drawn),-26.7% (inactive)
8,C=CCOc1ccccc1CNc1ccc2c(c1)OCCO2,58.5% (active)
9,COc1ccc(/C(N)=N/OC(=O)c2cccs2)cc1OC,-61.8% (inactive)
10,Cc1ccc(CSc2nccc(-c3c(C)nc4ccccn34)n2)cc1,27% (inactive)
11,CCOC(=O)c1ccc(NC(=O)CSc2nc(N)c(NC(=O)c3ccc(Br)o3)c(=O)[nH]2)cc1,-26.5% (inactive)
12,Cc1ccc(N2CCC(N3CCN(C4CCCCC4)C(CCO)C3)CC2)cc1 (stereo not drawn),-17.5% (inactive)
13,COc1ccc(N)c2c1C(=O)c1ccccc1C2=O,-34.4% (inactive)
14,COC(=O)CSC1=C(C#N)C(=O)NC(c2ccccc2)S1 (stereo not drawn),38.8% (inactive)
15,Cc1ccc(C(=O)NNC2=Nc3cccc4cccc2c34)cc1,34% (inactive)
16,Cc1c(C(=O)O)oc2ccc(S(=O)(=O)N3CC(C)CC(C)C3)cc12 (stereo not drawn),-13% (inactive)
17,CC(=O)N/C(=C\c1ccc(F)cc1)C(=O)OCc1ccccc1,-8% (inactive)
18,COc1ccc(CCNC(=O)CSc2nc3ccccc3o2)cc1,-19.1% (inactive)
19,CN1C(=O)/C(=C/c2cccc(Cl)c2)Sc2ccc(C(=O)NCc3cccnc3)cc21,4.4% (inactive)
20,C=CCNC(=S)NC(=O)c1ccc(C)c(Br)c1,-4.3% (inactive)
21,Oc1ccc2ccccc2c1/C=N/c1nccs1,-6% (inactive)

row,SMILES,inhibition
1,O=C(O)c1ccc(N=Nc2c(-c3ccccc3)[nH]oc2=O)cc1,-2.7% (inactive)
2,COC(=O)c1ccc2nc(NC(=O)C(C)(C)C)sc2c1,35.8% (inactive)
3,COc1ccc(CNC(=O)c2ccc(CS(=O)(=O)Cc3ccccc3F)o2)cc1,6% (inactive)
4,O=C(N[C@@H]1CCC(=O)N(CC[C@H](Oc2ccccc2)c2ccccc2)CC1)OCc1ccccc1,53.8% (inactive)
5,CCOc1ccc(NC(=O)c2cccnc2Cl)c([N+](=O)[O-])c1,-27.8% (inactive)
6,Cc1cc2oc(=O)cc(C)c2cc1NC(=O)CCl,42.5% (active)
7,CC(=O)c1cccc(NC(=O)C2C(c3ccccc3)C2(Cl)Cl)c1 (stereo not drawn),-15.1% (inactive)
8,O=C(Nc1ccncc1)c1cccs1,37.2% (inactive)
9,COc1ccc(NC(=O)CCn2cc(C)c3ccccc32)cc1,-5.7% (inactive)
10,Cc1nn(CC(=O)N2CCC(C(N)=O)CC2)c(=O)c2nn(-c3ccccc3)c(C)c12,-5.3% (inactive)
11,N#C/C=C1\n2c(nc3ccccc32)OC12CCCCC2,-4% (inactive)
12,CNC(=O)COC(=O)c1ccc(OCC(=O)Nc2ccccc2OC)c(OC)c1,-18.6% (inactive)
13,Cc1ccc(C(=O)CSc2nnc(-c3ccccc3N)n2C)cc1,101% (active)
14,Cc1cc(C)c(C(CC(=O)c2cccs2)C(C#N)C#N)c(C)c1 (stereo not drawn),26.3% (inactive)
15,CCC(=O)NNC(=O)CCC(=O)Nc1ccc(C)cc1C,-21.4% (inactive)
16,O=C(Oc1c(Cl)cc(Cl)c2cccnc12)c1cccc([N+](=O)[O-])c1,105% (active)
17,CN(Cc1ccccc1F)c1nc(-c2cccs2)nc2ccccc12,67.9% (active)
18,N#C/C(=C(/O)COC(=O)CCc1ccc(S(=O)(=O)N2CCOCC2)cc1)c1nc2ccccc2[nH]1,93.4% (active)
19,CCOC(=O)c1c(C)oc2c1C(=O)c1ccccc1C2=O,-38.5% (inactive)
20,COc1ccc(C(=O)C[n+]2ccc(N)c(C)c2C)cc1,59.4% (active)
21,COc1ccc(C(CCN(Cc2ccc(OC)c(OC)c2)C(C)=O)C(C)C)cc1 (stereo not drawn),-0.7% (inactive)

row,SMILES,inhibition
1,CCN1CCS/C1=C/C=C/C1=[N+](CC)CCS1,14% (inactive)
2,CC(NC(=S)Nc1ccc(OC(F)F)c(Cl)c1)C(C)(C)C (stereo not drawn),-14.8% (inactive)
3,COc1ccc(N2CCN(C(=O)C(C)(C)Oc3ccc(Cl)cc3)CC2)cc1,-14.6% (inactive)
4,CN1CCN(c2ccc(-c3ccnn3C(=O)Nc3cccc(C(F)(F)F)c3)cc2)CC1,19.1% (inactive)
5,COc1ccc2c(c1)C(=O)C(=O)N2CC1COc2ccccc2O1 (stereo not drawn),-10% (inactive)
6,Cc1ccc(C(=O)NC(NCc2ccccc2)C(Cl)(Cl)Cl)cc1 (stereo not drawn),5.2% (inactive)
7,CC12C(=O)N(c3ccccn3)C(=O)C1C1C=CC2C1 (stereo not drawn),15.9% (inactive)
8,COc1cccc(CNC(=O)N2CCN(S(=O)(=O)c3ccc(Cl)cc3)CC2)c1,12.4% (inactive)
9,O=C(NCc1cccnc1)c1ccc(-c2cccc(Cl)c2Cl)o1,40.8% (active)
10,Cn1nnc2cc(NC(=O)Nc3cccc(C(F)(F)F)c3)ccc21,-5.1% (inactive)
11,COc1ccc(/C=C(\C#N)C(=O)NC(C)c2ccccc2)cc1O (stereo not drawn),-1.1% (inactive)
12,CCC(C)(C)c1ccc(OCC(=O)N(C)C)c(C(C)(C)CC)c1,26.1% (inactive)
13,O=C(CCN1C(=O)c2ccccc2C1=O)OCN1C(=O)c2ccccc2C1=O,11.2% (inactive)
14,Cc1cc(C)c2c(C)nn(-c3ccccc3)c2n1,-3.5% (inactive)
15,CN(C)S(=O)(=O)N1CCC(Oc2ccc(C(=O)NC3CCCCC3)cc2)CC1,-24.9% (inactive)
16,COc1ccc2cc3c(N)nn(C(=O)Cc4ccc(Cl)cc4)c3nc2c1,14.9% (inactive)
17,C=CCN(c1nc(C)c(Br)c(OC)n1)S(=O)(=O)c1ccc(C)cc1,-14% (inactive)
18,COc1ccc(OC)c(NC(=O)COC(=O)/C=C/c2c(C)nn(C3CCS(=O)(=O)C3)c2Cl)c1 (stereo not drawn),-5% (inactive)
19,COc1ccc(C(=O)NCC(=O)OCC(=O)Nc2cc(OC)ccc2OC)cc1,-4.7% (inactive)
20,Cc1ccc2[nH]cc(C(=O)CN3CCN(c4ccccn4)CC3)c2c1,-23% (inactive)
21,O=C(O)c1ccc(N/N=C/c2ccc3c(c2)OCO3)cc1,80.4% (active)
